# Measured values taken from publication PMC7862700, “An all-to-all approach to the identification of sequence-specific readers for epigenetic DNA modifications on cytosine”.
# Assays:
# Assay in all cases: DAPPL (digital affinity profiling via proximity ligation, sequencing); 10 mM Tris-HCl pH 7.5, 50 mM NaCl, 1 mM DTT, 4% glycerol, room temperature, 30 min; GST-TFs on glutathione beads, 16-mer random dsDNA library, 0.1% formaldehyde crosslink after washing; high values mean tight binding
# FEV = biological target: T1, FEV (Homo sapiens, UniProt Q99581 1-238); conditions: protein: recombinant; tags: N-terminal GST; dsDNA, one strand shown
# T1 sequence: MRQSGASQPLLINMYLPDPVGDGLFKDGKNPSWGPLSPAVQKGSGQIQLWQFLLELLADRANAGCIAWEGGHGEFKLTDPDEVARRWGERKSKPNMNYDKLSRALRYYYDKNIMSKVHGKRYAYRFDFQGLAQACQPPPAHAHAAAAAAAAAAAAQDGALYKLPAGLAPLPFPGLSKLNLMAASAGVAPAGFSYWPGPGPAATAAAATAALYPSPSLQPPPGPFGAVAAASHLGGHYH
# Summary of the method: (§1)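 Human transcription factors were made in yeast as GST fusions, captured on glutathione beads and barcoded with DNA. With a tag-only sample included, the pool was incubated with 200 nmole of a random double-stranded 16-mer DNA library in Tris/NaCl/DTT/glycerol buffer at room temperature for 30 min, then crosslinked with 0.1% formaldehyde after washing, ligated by proximity, amplified and sequenced. For binding signal, each hexamer's read frequency for a factor is divided by its frequency for the tag-only sample.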
# ETV5 = ETV5 (Homo sapiens, UniProt P41161 1-510); conditions: protein: recombinant; tags: N-terminal GST; dsDNA, one strand shown
# Chain of ETV5 (P41161 whole entry): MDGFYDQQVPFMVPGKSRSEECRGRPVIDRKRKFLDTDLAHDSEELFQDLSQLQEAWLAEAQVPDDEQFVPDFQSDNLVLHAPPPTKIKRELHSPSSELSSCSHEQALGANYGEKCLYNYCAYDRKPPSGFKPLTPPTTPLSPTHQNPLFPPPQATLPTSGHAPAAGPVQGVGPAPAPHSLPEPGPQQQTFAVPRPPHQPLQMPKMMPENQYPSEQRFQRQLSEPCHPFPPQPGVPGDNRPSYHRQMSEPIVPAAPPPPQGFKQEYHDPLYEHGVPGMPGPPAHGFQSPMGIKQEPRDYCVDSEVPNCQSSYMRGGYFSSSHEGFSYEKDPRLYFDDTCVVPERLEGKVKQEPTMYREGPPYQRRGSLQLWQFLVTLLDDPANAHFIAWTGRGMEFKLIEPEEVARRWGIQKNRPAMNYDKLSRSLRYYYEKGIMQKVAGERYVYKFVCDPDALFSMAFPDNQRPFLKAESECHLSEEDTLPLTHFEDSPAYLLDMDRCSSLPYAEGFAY
# Summary of the method: as §1
# HSF1 = HSF1 (Homo sapiens, UniProt Q00613 1-529); conditions: protein: recombinant; tags: N-terminal GST; chain copies: 3; dsDNA, one strand shown
# Chain of HSF1 (Q00613 whole entry): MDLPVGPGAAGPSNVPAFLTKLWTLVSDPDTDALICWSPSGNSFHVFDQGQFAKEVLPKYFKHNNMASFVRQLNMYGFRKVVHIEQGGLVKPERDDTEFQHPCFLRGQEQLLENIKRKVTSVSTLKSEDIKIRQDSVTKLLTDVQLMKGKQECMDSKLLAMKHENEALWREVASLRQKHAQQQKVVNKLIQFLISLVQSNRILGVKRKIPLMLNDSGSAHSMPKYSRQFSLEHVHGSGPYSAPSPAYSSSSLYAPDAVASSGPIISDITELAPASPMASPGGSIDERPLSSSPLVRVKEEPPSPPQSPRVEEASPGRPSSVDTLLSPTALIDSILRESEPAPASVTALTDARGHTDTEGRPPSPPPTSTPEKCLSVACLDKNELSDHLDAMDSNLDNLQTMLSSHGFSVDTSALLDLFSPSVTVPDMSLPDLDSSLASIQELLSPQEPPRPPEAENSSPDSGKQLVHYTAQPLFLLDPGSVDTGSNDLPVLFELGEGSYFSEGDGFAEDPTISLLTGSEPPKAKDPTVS
# Summary of the method: as §1
# SPIC = biological target: T2, SPIC (Homo sapiens, UniProt Q8N5J4 1-248); conditions: protein: recombinant; tags: N-terminal GST; dsDNA, one strand shown
# T2 sequence: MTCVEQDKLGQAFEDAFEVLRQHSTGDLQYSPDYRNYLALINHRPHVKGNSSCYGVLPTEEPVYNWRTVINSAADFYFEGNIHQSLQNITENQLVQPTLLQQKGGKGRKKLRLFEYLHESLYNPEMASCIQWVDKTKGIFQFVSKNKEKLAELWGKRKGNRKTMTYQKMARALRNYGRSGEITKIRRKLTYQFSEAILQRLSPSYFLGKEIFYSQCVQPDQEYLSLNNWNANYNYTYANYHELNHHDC
# Summary of the method: as §1
# ELF4 = ELF4 (Homo sapiens, UniProt Q99607 1-663); conditions: protein: recombinant; tags: N-terminal GST; dsDNA, one strand shown
# Chain of ELF4 (Q99607 whole entry): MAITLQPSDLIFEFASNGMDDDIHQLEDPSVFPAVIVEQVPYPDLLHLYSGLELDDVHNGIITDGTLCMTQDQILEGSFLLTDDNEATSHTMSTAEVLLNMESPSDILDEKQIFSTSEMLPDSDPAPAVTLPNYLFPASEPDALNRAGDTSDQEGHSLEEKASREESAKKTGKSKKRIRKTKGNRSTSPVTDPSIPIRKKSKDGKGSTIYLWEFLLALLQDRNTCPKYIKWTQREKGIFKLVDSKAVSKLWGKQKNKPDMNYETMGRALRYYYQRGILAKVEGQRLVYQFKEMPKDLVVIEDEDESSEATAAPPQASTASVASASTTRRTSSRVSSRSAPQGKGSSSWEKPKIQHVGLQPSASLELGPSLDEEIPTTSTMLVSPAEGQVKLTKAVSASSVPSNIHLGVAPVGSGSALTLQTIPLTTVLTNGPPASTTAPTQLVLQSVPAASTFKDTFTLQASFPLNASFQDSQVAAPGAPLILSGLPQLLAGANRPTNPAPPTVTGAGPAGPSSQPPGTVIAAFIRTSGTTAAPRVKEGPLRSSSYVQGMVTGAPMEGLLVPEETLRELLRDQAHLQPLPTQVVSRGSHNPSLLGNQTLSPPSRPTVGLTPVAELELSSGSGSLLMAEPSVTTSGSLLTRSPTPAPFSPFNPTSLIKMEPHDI
# Summary of the method: as §1
# ELK4 = biological target: T3, ELK4 (Homo sapiens, UniProt P28324-2 1-405); conditions: protein: recombinant; tags: N-terminal GST; dsDNA, one strand shown
# T3 sequence: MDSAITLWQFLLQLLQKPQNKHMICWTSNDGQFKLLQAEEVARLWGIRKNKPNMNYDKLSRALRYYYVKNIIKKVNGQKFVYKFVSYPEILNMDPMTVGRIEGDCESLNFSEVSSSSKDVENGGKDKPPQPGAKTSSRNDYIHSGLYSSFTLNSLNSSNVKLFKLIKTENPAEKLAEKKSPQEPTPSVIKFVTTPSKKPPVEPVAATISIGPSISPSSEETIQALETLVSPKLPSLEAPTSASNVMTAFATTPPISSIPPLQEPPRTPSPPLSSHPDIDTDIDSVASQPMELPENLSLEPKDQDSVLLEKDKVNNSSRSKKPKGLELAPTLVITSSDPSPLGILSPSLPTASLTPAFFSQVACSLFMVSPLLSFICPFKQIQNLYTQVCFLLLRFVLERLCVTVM
# Summary of the method: as §1
# ETV2 = biological target: T4, ETV2 (Homo sapiens, UniProt O00321 1-342); conditions: protein: recombinant; tags: N-terminal GST; dsDNA, one strand shown
# T4 sequence: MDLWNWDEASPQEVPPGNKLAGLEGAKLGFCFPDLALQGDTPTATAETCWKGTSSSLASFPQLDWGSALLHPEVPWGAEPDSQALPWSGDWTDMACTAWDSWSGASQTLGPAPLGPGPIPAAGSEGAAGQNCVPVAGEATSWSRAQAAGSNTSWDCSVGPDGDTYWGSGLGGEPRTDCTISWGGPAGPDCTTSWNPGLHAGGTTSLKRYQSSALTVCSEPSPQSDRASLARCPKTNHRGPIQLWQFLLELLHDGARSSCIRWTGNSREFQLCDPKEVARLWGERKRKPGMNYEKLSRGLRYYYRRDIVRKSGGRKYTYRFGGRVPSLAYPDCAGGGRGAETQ
# Summary of the method: as §1
# ELF3 = biological target: T5, ELF3 (Homo sapiens, UniProt P78545 1-371); conditions: protein: recombinant; tags: N-terminal GST; dsDNA, one strand shown
# T5 sequence: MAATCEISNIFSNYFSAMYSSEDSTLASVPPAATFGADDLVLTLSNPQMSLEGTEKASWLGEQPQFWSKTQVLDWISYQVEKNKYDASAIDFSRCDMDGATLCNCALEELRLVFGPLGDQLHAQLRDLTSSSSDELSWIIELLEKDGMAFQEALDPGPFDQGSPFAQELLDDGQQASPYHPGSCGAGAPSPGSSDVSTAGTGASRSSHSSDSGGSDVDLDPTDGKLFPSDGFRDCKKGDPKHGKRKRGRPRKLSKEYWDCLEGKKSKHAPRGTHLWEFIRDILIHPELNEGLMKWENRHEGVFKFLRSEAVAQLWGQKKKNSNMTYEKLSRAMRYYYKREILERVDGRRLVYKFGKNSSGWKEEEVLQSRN
# Summary of the method: as §1
# CRX = CRX (Homo sapiens, UniProt O43186 1-299); conditions: protein: recombinant; tags: N-terminal GST; dsDNA, one strand shown
# Chain of CRX (O43186 whole entry): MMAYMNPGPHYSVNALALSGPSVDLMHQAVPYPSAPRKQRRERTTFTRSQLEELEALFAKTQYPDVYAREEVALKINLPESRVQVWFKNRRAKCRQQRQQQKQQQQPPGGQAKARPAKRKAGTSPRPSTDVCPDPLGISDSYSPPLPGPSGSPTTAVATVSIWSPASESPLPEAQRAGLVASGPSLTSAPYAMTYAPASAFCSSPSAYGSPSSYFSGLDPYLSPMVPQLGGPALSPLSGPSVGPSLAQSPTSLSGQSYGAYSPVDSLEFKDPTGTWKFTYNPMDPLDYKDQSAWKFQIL
# Summary of the method: as §1
# ETV1 = ETV1 (Homo sapiens, UniProt P50549 1-477); conditions: protein: recombinant; tags: N-terminal GST; dsDNA, one strand shown
# Chain of ETV1 (P50549 whole entry): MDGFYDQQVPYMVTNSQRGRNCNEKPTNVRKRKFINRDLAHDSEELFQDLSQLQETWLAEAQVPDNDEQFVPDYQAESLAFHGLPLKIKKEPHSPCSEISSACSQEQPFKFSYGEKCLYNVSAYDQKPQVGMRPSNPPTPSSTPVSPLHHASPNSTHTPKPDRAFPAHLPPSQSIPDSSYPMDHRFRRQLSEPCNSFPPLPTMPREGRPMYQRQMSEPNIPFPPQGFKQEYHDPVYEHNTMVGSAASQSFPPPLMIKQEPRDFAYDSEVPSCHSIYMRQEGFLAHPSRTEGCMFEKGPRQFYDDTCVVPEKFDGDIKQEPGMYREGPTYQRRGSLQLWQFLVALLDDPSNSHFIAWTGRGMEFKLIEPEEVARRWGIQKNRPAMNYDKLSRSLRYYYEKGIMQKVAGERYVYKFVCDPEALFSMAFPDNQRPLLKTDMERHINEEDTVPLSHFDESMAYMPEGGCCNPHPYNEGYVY
# Summary of the method: as §1
# ERF = biological target: T6, ERF (Homo sapiens, UniProt P50548 1-548); conditions: protein: recombinant; tags: N-terminal GST; dsDNA, one strand shown
# T6 sequence: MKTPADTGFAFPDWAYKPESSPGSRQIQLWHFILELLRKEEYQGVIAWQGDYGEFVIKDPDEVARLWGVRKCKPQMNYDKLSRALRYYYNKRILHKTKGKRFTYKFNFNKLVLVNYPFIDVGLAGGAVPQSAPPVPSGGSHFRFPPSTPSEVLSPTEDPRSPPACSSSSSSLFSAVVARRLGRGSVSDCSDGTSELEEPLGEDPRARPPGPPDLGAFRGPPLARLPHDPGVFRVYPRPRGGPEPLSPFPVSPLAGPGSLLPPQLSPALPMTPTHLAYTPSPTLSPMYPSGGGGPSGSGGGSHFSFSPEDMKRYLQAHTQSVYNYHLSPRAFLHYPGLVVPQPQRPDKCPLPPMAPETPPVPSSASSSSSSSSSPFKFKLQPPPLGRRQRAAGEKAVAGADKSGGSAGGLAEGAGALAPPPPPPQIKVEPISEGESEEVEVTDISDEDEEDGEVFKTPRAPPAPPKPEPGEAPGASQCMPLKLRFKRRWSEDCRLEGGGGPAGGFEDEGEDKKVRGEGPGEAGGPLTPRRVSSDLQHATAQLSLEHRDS
# Summary of the method: as §1
# ETV3L = biological target: T7, ETV3L (Homo sapiens, UniProt Q6ZN32 1-361); conditions: protein: recombinant; tags: N-terminal GST; dsDNA, one strand shown
# T7 sequence: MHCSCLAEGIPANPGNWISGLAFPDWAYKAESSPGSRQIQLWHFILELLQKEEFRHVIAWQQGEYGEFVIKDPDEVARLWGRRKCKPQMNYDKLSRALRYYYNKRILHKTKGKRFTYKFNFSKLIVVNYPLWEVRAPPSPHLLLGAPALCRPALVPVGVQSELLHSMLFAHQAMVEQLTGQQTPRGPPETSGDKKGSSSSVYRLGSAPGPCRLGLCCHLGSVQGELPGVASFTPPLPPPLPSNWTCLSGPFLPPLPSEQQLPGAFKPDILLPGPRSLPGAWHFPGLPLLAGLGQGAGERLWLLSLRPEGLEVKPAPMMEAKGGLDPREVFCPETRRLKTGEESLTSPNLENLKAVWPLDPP
# Summary of the method: as §1
# ETS2 = biological target: T8, ETS2 (Homo sapiens, UniProt P15036 1-469); conditions: protein: recombinant; tags: N-terminal GST; dsDNA, one strand shown
# T8 sequence: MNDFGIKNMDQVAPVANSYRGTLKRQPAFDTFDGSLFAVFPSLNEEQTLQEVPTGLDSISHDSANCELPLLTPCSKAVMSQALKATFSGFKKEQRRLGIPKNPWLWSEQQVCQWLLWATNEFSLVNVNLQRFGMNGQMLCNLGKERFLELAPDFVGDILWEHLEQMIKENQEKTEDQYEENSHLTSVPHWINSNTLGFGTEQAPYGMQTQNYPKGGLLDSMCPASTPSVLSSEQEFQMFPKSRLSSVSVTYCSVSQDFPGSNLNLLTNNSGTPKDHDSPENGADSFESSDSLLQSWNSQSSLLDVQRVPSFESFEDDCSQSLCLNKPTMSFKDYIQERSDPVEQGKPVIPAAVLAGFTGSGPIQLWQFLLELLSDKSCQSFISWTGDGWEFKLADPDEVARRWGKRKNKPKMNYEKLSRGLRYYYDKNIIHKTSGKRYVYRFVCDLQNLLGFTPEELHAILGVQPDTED
# Summary of the method: as §1
# SPDEF = biological target: T9, SPDEF (Homo sapiens, UniProt O95238 1-335); conditions: protein: recombinant; tags: N-terminal GST; dsDNA, one strand shown
# T9 sequence: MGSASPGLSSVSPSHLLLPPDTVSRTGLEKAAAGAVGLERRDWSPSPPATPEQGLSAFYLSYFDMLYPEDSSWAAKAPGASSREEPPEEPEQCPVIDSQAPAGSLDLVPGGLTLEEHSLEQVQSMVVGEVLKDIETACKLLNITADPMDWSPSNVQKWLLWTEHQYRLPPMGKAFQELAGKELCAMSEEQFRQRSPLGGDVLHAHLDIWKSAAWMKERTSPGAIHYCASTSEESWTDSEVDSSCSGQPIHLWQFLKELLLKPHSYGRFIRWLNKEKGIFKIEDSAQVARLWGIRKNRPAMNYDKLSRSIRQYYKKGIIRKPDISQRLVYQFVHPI
# Summary of the method: as §1
# ETV7 = biological target: T10, ETV7 (Homo sapiens, UniProt Q9Y603 1-341); conditions: protein: recombinant; tags: N-terminal GST; dsDNA, one strand shown
# T10 sequence: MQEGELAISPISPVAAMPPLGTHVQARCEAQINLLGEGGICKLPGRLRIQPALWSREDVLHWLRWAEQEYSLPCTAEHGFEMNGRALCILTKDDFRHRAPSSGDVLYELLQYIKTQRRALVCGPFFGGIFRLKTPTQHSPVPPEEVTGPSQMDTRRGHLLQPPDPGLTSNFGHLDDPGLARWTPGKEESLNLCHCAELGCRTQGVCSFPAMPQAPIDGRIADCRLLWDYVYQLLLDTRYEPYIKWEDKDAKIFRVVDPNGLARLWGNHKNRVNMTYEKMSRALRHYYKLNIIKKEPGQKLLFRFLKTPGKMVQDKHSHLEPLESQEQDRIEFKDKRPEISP
# Summary of the method: as §1
# ELF5 = biological target: T11, ELF5 (Homo sapiens, UniProt Q9UKW6-2 1-255); conditions: protein: recombinant; tags: N-terminal GST; dsDNA, one strand shown
# T11 sequence: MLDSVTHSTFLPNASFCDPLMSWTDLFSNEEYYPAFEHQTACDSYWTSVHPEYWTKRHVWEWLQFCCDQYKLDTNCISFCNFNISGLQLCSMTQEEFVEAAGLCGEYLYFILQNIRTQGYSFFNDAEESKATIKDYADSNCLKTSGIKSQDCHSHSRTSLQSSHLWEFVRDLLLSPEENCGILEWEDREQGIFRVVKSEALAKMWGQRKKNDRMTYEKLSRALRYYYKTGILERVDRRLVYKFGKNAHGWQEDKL
# Summary of the method: as §1
# ETV3 = biological target: T12, ETV3 (Homo sapiens, UniProt P41162-2 1-143); conditions: protein: recombinant; tags: N-terminal GST; dsDNA, one strand shown
# T12 sequence: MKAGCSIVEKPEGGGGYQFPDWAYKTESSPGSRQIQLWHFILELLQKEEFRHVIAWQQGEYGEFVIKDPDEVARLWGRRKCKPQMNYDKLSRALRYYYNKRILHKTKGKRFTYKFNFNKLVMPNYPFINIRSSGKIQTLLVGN
# Summary of the method: as §1
# ETV6 = ETV6 (Homo sapiens, UniProt P41212 1-452); conditions: protein: recombinant; tags: N-terminal GST; dsDNA, one strand shown
# Chain of ETV6 (P41212 whole entry): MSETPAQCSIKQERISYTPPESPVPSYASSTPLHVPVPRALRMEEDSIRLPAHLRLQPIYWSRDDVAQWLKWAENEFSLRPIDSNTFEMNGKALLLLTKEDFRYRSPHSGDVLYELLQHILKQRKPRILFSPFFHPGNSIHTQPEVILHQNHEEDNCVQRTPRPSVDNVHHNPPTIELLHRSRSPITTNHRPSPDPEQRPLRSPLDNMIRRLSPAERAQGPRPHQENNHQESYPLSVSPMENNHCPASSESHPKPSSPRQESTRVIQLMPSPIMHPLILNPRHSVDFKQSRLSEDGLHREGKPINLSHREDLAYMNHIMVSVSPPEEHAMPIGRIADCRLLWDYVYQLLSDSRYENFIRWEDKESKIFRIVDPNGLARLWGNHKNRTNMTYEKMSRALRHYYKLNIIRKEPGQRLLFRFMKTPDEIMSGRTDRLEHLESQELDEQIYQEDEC
# Summary of the method: as §1
sequence,measurement,setting,value
AGCTTC,binding signal,FEV,"1.84 fold enrichment (6-mer frequency, TF over GST control)"
same,binding signal,ETV5,"1.85 fold enrichment (6-mer frequency, TF over GST control)"
same,binding signal,HSF1,"1.93 fold enrichment (6-mer frequency, TF over GST control)"
same,binding signal,SPIC,"1.75 fold enrichment (6-mer frequency, TF over GST control)"
same,binding signal,ELF4,"1.67 fold enrichment (6-mer frequency, TF over GST control)"
same,binding signal,ELK4,"1.64 fold enrichment (6-mer frequency, TF over GST control)"
same,binding signal,ETV2,"1.74 fold enrichment (6-mer frequency, TF over GST control)"
same,binding signal,ELF3,"1.58 fold enrichment (6-mer frequency, TF over GST control)"
same,binding signal,CRX,"1.62 fold enrichment (6-mer frequency, TF over GST control)"
same,binding signal,ETV1,"1.62 fold enrichment (6-mer frequency, TF over GST control)"
same,binding signal,ERF,"1.75 fold enrichment (6-mer frequency, TF over GST control)"
same,binding signal,ETV3L,"1.64 fold enrichment (6-mer frequency, TF over GST control)"
same,binding signal,ETS2,"1.77 fold enrichment (6-mer frequency, TF over GST control)"
same,binding signal,SPDEF,"1.67 fold enrichment (6-mer frequency, TF over GST control)"
same,binding signal,ETV7,"1.65 fold enrichment (6-mer frequency, TF over GST control)"
same,binding signal,ELF5,"2.21 fold enrichment (6-mer frequency, TF over GST control)"
same,binding signal,ETV3,"1.77 fold enrichment (6-mer frequency, TF over GST control)"
same,binding signal,ETV6,"1.84 fold enrichment (6-mer frequency, TF over GST control)"
